Results on one sequence are retold here after paper PMC7862700, “An all-to-all approach to the identification of sequence-specific readers for epigenetic DNA modifications on cytosine”.

What all share (assay): DAPPL (digital affinity profiling via proximity ligation, sequencing); 10 mM Tris-HCl pH 7.5, 50 mM NaCl, 1 mM DTT, 4% glycerol, room temperature, 30 min; GST-TFs on glutathione beads, 16-mer random dsDNA library, 0.1% formaldehyde crosslink after washing; high values mean tight binding
For one experiment, the target named is T1, FEV (Homo sapiens, UniProt Q99581 1-238).
T1 sequence: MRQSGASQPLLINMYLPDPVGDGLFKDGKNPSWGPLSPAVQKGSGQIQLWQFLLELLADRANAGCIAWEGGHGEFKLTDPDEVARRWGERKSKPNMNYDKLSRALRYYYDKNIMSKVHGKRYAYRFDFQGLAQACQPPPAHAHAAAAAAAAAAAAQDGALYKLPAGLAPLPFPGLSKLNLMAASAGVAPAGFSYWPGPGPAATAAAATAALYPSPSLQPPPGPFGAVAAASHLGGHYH
Conditions: protein: recombinant; tags: N-terminal GST; dsDNA, one strand shown. In short, it runs like this:
(§1)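 Human transcription factors carrying a GST fusion were produced in yeast, bound to glutathione beads, tagged with DNA barcodes and pooled together with a tag-only sample. Each pool was held with 200 nmole of a random double-stranded 16-mer DNA library in Tris/NaCl/DTT/glycerol buffer for 30 min at room temperature, then washed, crosslinked in 0.1% formaldehyde, proximity-ligated with BsaI/T4 ligase (1 h, 37 °C), PCR-amplified and sequenced on an Illumina NextSeq500. Binding signal is the read frequency of each hexamer for a given factor divided by its frequency in the tag-only sample.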

Another experiment concerns the target ETV5 (Homo sapiens, UniProt P41161 1-510). The settings on record: protein: recombinant; tags: N-terminal GST; dsDNA, one strand shown. In short, it runs like this:
as §1

The target of the next experiment is HSF1 (Homo sapiens, UniProt Q00613 1-529). The settings on record: protein: recombinant; tags: N-terminal GST; chain copies: 3; dsDNA, one strand shown. In short, it runs like this:
as §1

Another experiment deals with T2, SPIC (Homo sapiens, UniProt Q8N5J4 1-248).
T2 sequence: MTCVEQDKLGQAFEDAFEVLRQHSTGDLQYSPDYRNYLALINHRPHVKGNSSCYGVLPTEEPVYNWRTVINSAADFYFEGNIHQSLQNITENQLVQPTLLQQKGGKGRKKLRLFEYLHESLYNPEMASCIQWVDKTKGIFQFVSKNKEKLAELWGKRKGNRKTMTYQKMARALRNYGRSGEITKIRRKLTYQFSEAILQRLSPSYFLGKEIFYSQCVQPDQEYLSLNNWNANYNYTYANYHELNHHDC
The settings on record: protein: recombinant; tags: N-terminal GST; dsDNA, one strand shown. The method, boiled down: as §1

A further experiment addresses ELF4 (Homo sapiens, UniProt Q99607 1-663). The settings on record: protein: recombinant; tags: N-terminal GST; dsDNA, one strand shown. In short, it runs like this: as §1
In the next experiment the target is T3, ELK4 (Homo sapiens, UniProt P28324-2 1-405).
T3 sequence: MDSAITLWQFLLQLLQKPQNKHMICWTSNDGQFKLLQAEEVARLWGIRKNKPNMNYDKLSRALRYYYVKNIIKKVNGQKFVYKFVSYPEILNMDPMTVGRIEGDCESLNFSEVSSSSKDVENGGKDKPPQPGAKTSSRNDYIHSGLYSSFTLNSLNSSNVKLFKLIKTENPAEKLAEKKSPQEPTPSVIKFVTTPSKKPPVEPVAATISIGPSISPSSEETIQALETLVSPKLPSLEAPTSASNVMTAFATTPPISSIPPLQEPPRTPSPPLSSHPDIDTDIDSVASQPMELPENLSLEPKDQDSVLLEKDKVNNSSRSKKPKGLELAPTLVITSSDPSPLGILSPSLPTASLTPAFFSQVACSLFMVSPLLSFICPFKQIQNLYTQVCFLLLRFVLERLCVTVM
The settings on record: protein: recombinant; tags: N-terminal GST; dsDNA, one strand shown. In short, it runs like this: as §1

For the next experiment, the target named is T4, ETV2 (Homo sapiens, UniProt O00321 1-342).
T4 sequence: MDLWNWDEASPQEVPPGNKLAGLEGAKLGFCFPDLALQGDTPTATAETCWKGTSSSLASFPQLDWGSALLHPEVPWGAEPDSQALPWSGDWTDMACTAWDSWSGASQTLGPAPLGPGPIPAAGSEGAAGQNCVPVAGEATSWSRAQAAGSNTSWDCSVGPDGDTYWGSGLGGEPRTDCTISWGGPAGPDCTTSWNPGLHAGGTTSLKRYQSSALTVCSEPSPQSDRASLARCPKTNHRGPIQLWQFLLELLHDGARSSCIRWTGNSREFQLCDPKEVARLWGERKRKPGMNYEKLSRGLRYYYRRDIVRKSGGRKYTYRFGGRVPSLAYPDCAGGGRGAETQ
Conditions: protein: recombinant; tags: N-terminal GST; dsDNA, one strand shown. In short, it runs like this: as §1

For a further experiment, the target named is T5, ELF3 (Homo sapiens, UniProt P78545 1-371).
T5 sequence: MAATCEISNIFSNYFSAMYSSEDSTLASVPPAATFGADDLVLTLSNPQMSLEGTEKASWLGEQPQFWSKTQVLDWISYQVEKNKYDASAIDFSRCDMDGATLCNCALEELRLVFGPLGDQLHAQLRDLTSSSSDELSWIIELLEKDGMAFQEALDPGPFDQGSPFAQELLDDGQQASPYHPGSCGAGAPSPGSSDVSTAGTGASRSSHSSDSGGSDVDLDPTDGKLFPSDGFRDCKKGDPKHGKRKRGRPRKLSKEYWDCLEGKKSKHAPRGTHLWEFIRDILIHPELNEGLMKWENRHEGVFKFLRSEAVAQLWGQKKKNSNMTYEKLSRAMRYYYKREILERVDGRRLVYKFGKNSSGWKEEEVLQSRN
The settings on record: protein: recombinant; tags: N-terminal GST; dsDNA, one strand shown. In short, it runs like this:
as §1

A further experiment concerns the target CRX (Homo sapiens, UniProt O43186 1-299). Conditions: protein: recombinant; tags: N-terminal GST; dsDNA, one strand shown. In short, it runs like this: as §1
The target in a further experiment is ETV1 (Homo sapiens, UniProt P50549 1-477). Conditions: protein: recombinant; tags: N-terminal GST; dsDNA, one strand shown. The method, boiled down: as §1
Another experiment addresses T6, ERF (Homo sapiens, UniProt P50548 1-548).
T6 sequence: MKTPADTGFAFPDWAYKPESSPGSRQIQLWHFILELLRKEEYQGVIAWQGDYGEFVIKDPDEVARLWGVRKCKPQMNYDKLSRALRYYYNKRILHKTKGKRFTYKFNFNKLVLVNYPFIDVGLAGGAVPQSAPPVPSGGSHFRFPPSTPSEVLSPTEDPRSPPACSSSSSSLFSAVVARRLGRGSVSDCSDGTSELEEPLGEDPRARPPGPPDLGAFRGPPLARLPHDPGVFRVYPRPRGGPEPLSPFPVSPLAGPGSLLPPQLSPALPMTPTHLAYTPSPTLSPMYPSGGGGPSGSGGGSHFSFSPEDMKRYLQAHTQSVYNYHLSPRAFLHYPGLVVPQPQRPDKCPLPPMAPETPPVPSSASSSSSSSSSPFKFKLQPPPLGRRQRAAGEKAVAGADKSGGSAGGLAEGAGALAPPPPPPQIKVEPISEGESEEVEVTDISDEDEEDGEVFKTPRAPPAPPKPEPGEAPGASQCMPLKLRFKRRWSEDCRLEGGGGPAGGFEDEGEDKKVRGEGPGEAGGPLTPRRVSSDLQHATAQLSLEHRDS
The settings on record: protein: recombinant; tags: N-terminal GST; dsDNA, one strand shown. In short, it runs like this:
as §1

A further experiment addresses T7, ETV3L (Homo sapiens, UniProt Q6ZN32 1-361).
T7 sequence: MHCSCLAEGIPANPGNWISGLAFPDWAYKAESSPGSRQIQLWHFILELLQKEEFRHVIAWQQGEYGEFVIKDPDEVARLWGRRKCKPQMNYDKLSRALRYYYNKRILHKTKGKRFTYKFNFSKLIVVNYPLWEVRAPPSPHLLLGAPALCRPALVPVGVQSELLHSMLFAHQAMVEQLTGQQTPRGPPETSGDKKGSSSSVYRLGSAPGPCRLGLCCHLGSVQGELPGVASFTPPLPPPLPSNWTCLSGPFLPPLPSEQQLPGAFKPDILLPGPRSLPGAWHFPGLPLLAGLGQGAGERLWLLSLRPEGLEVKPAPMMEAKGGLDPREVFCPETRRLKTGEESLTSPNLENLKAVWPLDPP
Conditions: protein: recombinant; tags: N-terminal GST; dsDNA, one strand shown. The method, boiled down: as §1

In the next experiment the target is T8, ETS2 (Homo sapiens, UniProt P15036 1-469).
T8 sequence: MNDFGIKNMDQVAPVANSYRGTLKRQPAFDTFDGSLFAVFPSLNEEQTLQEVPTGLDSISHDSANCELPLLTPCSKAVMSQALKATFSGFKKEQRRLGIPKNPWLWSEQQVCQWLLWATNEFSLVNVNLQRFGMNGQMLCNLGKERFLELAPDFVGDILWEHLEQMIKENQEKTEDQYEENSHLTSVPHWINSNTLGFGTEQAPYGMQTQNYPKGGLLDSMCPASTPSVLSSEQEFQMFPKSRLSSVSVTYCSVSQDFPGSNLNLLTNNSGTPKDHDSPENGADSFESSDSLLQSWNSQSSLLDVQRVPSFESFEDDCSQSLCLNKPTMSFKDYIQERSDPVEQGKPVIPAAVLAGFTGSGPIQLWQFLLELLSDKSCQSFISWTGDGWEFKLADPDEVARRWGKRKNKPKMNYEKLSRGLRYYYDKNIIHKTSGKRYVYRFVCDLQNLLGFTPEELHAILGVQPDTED
The settings on record: protein: recombinant; tags: N-terminal GST; dsDNA, one strand shown. In short, it runs like this:
as §1

In the next experiment the target is T9, SPDEF (Homo sapiens, UniProt O95238 1-335).
T9 sequence: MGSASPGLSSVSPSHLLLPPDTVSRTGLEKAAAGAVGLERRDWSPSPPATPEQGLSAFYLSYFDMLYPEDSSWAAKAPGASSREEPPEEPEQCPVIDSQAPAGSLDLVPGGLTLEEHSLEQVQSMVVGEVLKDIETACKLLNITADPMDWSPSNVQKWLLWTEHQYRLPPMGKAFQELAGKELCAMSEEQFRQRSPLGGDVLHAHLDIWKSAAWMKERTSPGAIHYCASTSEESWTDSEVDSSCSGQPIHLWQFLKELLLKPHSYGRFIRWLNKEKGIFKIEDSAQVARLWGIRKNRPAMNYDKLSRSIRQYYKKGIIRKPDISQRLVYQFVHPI
The settings on record: protein: recombinant; tags: N-terminal GST; dsDNA, one strand shown. The method, boiled down:
as §1

Another experiment deals with T10, ETV7 (Homo sapiens, UniProt Q9Y603 1-341).
T10 sequence: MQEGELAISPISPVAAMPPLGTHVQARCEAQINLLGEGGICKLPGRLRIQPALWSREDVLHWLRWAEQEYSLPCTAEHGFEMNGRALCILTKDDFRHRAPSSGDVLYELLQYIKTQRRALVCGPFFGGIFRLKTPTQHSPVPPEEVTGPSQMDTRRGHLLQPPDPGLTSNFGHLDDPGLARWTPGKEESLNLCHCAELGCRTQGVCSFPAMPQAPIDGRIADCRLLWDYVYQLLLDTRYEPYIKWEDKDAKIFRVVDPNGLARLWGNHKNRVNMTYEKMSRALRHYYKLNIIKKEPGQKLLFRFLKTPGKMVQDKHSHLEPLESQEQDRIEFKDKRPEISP
The settings on record: protein: recombinant; tags: N-terminal GST; dsDNA, one strand shown. The method, boiled down: as §1

The target in a further experiment is T11, ELF5 (Homo sapiens, UniProt Q9UKW6-2 1-255).
T11 sequence: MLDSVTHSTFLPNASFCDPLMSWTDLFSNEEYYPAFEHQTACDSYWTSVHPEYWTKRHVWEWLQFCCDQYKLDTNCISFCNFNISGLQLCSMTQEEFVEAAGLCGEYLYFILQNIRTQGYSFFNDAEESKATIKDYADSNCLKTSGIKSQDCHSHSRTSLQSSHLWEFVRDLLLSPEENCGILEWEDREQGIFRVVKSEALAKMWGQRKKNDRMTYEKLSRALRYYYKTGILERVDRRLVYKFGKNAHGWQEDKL
The settings on record: protein: recombinant; tags: N-terminal GST; dsDNA, one strand shown. The method, boiled down:
as §1

In a further experiment the target is T12, ETV3 (Homo sapiens, UniProt P41162-2 1-143).
T12 sequence: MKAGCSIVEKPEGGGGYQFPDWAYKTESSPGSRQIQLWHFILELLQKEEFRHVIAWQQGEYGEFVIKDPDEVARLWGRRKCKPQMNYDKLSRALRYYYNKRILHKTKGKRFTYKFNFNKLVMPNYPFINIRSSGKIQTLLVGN
The settings on record: protein: recombinant; tags: N-terminal GST; dsDNA, one strand shown. The method, boiled down:
as §1

A further experiment concerns the target ETV6 (Homo sapiens, UniProt P41212 1-452). Conditions: protein: recombinant; tags: N-terminal GST; dsDNA, one strand shown. In short, it runs like this:
as §1

ETV5, sequence (P41161 whole entry): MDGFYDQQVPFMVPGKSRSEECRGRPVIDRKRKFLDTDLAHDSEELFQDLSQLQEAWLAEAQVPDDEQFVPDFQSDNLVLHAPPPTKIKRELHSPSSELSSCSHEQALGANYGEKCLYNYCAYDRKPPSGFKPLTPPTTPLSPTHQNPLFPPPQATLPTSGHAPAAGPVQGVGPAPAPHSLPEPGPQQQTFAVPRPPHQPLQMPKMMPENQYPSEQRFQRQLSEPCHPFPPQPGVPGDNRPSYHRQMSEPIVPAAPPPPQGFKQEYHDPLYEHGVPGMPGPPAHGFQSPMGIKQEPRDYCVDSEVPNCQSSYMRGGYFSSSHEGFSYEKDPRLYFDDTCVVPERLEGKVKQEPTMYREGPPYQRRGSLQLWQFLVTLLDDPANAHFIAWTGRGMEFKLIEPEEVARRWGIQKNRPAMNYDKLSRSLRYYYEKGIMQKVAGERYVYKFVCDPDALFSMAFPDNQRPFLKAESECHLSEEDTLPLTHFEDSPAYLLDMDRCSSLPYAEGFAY
ELF4, sequence (Q99607 whole entry): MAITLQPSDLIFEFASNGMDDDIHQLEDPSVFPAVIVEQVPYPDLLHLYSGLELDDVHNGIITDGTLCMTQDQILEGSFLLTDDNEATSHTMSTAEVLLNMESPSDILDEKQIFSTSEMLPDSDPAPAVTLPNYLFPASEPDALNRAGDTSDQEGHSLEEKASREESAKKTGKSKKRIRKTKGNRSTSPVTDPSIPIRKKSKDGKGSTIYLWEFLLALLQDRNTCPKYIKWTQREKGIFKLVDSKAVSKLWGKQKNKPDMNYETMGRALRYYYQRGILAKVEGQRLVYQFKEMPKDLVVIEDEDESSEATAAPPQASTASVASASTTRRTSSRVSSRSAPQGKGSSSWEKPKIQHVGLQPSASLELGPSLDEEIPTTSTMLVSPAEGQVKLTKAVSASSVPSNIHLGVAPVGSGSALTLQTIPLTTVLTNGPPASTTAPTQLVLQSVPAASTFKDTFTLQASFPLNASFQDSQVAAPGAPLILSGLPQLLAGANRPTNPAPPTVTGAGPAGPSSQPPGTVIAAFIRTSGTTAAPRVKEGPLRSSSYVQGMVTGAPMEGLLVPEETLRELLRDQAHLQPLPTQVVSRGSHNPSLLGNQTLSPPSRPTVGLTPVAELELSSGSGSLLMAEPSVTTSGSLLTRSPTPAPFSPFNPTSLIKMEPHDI
ETV6, sequence (P41212 whole entry): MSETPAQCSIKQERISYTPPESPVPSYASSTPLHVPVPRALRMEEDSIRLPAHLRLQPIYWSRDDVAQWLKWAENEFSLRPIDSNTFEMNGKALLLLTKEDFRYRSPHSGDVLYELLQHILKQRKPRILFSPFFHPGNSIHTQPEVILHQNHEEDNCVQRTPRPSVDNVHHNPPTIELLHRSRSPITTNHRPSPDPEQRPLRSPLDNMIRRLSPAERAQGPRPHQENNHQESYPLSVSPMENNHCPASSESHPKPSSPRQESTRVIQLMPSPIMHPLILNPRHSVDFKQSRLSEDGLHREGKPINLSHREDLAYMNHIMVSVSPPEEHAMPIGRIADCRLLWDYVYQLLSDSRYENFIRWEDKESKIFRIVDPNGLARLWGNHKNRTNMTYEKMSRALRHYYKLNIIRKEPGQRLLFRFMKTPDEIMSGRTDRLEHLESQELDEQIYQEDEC
HSF1, sequence (Q00613 whole entry): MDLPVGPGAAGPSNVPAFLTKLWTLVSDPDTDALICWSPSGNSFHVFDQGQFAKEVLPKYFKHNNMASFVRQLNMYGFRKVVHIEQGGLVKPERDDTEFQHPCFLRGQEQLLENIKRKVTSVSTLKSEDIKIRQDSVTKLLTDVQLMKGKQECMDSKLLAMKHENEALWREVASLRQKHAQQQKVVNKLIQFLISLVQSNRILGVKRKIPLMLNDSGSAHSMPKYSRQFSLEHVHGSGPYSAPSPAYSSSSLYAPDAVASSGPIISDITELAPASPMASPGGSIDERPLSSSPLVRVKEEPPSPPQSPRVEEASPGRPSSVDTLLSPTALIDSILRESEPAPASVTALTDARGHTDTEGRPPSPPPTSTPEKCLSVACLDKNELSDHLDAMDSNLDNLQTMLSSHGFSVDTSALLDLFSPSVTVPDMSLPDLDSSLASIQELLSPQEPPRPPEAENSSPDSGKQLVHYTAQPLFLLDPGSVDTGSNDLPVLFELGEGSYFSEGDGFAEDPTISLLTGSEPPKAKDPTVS
CRX, sequence (O43186 whole entry): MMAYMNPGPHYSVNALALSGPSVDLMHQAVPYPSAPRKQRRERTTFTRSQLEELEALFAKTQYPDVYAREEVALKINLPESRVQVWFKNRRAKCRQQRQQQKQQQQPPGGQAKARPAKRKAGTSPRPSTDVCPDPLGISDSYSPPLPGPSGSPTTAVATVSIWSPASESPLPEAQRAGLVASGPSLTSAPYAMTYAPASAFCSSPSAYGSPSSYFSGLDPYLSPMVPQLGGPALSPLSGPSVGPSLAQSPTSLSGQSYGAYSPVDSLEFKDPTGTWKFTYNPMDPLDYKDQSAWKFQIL
ETV1, sequence (P50549 whole entry): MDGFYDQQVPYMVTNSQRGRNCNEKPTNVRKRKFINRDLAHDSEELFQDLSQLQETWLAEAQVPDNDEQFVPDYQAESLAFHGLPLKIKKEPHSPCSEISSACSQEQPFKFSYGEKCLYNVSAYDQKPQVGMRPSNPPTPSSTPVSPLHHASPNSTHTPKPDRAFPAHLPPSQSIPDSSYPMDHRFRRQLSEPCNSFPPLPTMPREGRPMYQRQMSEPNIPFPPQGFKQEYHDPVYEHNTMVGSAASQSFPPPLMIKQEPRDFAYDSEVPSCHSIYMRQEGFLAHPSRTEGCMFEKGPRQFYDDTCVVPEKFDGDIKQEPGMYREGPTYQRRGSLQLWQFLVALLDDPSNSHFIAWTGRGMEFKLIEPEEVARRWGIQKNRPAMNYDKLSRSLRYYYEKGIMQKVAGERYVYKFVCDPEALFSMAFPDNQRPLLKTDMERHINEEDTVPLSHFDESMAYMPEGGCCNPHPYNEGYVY

TTGTGT: the binding signal was 1.15 fold enrichment (6-mer frequency, TF over GST control) with FEV; 1.14 fold enrichment (6-mer frequency, TF over GST control) with ETV5; 1.05 fold enrichment (6-mer frequency, TF over GST control) in the experiment with HSF1; 1.04 fold enrichment (6-mer frequency, TF over GST control) in the experiment with SPIC; 1.2 fold enrichment (6-mer frequency, TF over GST control) with ELF4; 1.28 fold enrichment (6-mer frequency, TF over GST control) with ELK4. In addition, the binding signal is 1.29 fold enrichment (6-mer frequency, TF over GST control) with ETV2; 1.14 fold enrichment (6-mer frequency, TF over GST control) in the experiment with ELF3; 1.12 fold enrichment (6-mer frequency, TF over GST control) in the experiment with CRX; 1.09 fold enrichment (6-mer frequency, TF over GST control) in the experiment with ETV1; 1.4 fold enrichment (6-mer frequency, TF over GST control) with ERF; 1.15 fold enrichment (6-mer frequency, TF over GST control) in the experiment with ETV3L. Further, the binding signal was 1.16 fold enrichment (6-mer frequency, TF over GST control) in the experiment with ETS2; 1.26 fold enrichment (6-mer frequency, TF over GST control) with SPDEF; 1.34 fold enrichment (6-mer frequency, TF over GST control) with ETV7; 1.16 fold enrichment (6-mer frequency, TF over GST control) with ELF5; 1.27 fold enrichment (6-mer frequency, TF over GST control) with ETV3; 1.19 fold enrichment (6-mer frequency, TF over GST control) with ETV6.
